Test [1] in a line: Wnt pathway potentiators raising nuclear beta-catenin – imaging, WNT3A-conditioned medium, mouse C2C12, NPC library, primary screen (AID 1117326; in the data active = nuclear beta-catenin stimulation mostly above about 4.2%, no sharp cut-off; inactive = mostly below about 10%; note: reference of the scale not given here). The conditions noted are these: stronger effect = higher value.
The nature of test [2]: stimulators of insulin release from INS-1E, primary screen, cell-based, 5 mM glucose, NPC library (AID 1117329;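 active = compound raises insulin release from rat beta cells at 5 mM glucose, no numeric limit stated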; note: reference of the scale not given here). To be noted: rat INS-1E insulin secretion, at 10 µM, stronger effect = higher value.
Test [3] can be described thus: growth inhibition of GSK3B-pretreated HCT116 cells – cell-based, CellTiter-Glo, 0.2 to 20 µM (AID 1117336;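 active = compounds lowering colon cancer cell viability after pretreatment blocking the GSK3B kinase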). The conditions noted are these: HCT116 viability after GSK3B inhibitor, at 20 µM, stronger effect = higher value.
Test [4] in a line: inhibition of endothelial tube formation, primary screen, imaging, VEGF stimulated, CD31 staining, tube area, NPC library (AID 1117340;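 active = compound that reduces growth-factor-driven endothelial tube area in a mixed cell culture, no cutoff stated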). The conditions noted are these: VEGF-stimulated ADSC/ECFC co-culture, at 10 µM, stronger effect = higher value.
Test [5] in a line: GLP1 release stimulators, primary, NCI-H716, NPC library (AID 1117341;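 active = compound raises GLP1 secretion from the human gut endocrine cells, with no numeric limit stated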; note: reference of the scale not given here). The conditions noted are these: NCI-H716 cells, at 10 µM, stronger effect = higher value.
A short description of test [6]: HCT116 colon cancer cell growth inhibition, primary screen, CellTiter-Glo luminescence, NPC library (AID 1117342;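 active = compounds that lower survival of HCT116 colon cancer cells in the luminescence readout, no numeric limit stated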). To be noted: at 20 µM (top of the series). (In ATP-based viability assays light output follows the ATP content of the culture.)
Test [7] in a line: reduced SW480 viability measured with CellTiter-Glo, NPC library, primary (AID 1117343;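 active = compounds that lower viability of the colon cancer cells in the luminescence readout, with no numeric limit stated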). The conditions noted are these: CellTiter-Glo luminescence; at 20 µM (top of the series) unless noted.
The nature of test [8]: NPC library primary testing for decreased DLD-1 cell viability via CellTiter-Glo (AID 1117346;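 active = compounds that lower survival of DLD-1 colon cancer cells in the luminescence readout, no cutoff given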). The conditions noted are these: DLD-1 viability, CellTiter-Glo luminescence; at 20 µM (top of the series).
A short description of test [9]: viability loss in pontine glioma line – cell-based, JHH-DIPG-1, MIPE4.0, CellTiter-Glo, qHTS, dose response (AID 1347062; cut-off not given, nearly all actives have AC50 up to about 27 µM;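 for AC50: cells exposed to compound for two days before readout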). To be noted: JHH-DIPG-1 viability, CellTiter-Glo ATP luminescence.
Test [10] is described as follows: viability loss in pontine glioma line – cell-based, SU-DIPG-IV, MIPE4.0, CellTiter-Glo, qHTS, dose response (AID 1347063).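 Note: compound exposure lasted 48 hours before the viability readout.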 The conditions noted are these: CellTiter-Glo ATP luminescence.
Test [11] in a line: growth inhibition of DIPG cells – cell-based, MIPE4.0 library, CellTiter-Glo luminescence, qHTS (AID 1347066).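 Note: cells exposed to compound for 48 hours before readout.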 The conditions noted are these: SU-DIPG-VI viability, CellTiter-Glo ATP luminescence.
Test [12] is described as follows: viability loss in pontine glioma line – cell-based, SU-DIPG-XXV, MIPE5.0, CellTiter-Glo, qHTS, dose response (AID 1347065; cut-off not given, nearly all actives have AC50 up to about 26 µM;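 note: cells exposed to compound for 48 hours before ATP readout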). The conditions noted are these: CellTiter-Glo ATP luminescence.
Test [13] in a line: JHH-DIPG-1 glioma cell viability, MIPE5.0 library, CellTiter-Glo luminescence, qHTS (AID 1347067; cut-off not given, nearly all actives have AC50 up to about 26 µM;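 note: cells exposed to compound for 48 hours before readout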). To be noted: JHH-DIPG-1 glioma viability, CellTiter-Glo ATP luminescence.
Test [14] in a line: growth inhibition of DIPG cells – cell-based, MIPE5.0 library, qHTS (AID 1347068; cut-off not given, nearly all actives have IC50 up to about 30 µM;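 for IC50: cells exposed to compound for 48 hours before viability readout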). To be noted: SU-DIPG-XXV viability.
Test [15] in a line: viability loss with induced miR-34 in A549 – imaging, A549 dox-inducible miR-34, nuclei and caspase counts, primary screen (AID 1347080;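 active = compounds whose cell count with miR-34 switched on is under 0.7 times the count with it off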). The conditions noted are these: A549 miR-34 inducible, Hoechst nuclei count, 48 h.
The nature of test [16]: MELAS cybrid and Rieske KO viability enhancers – cell-based, MELAS cybrids, Rieske KO mouse fibroblasts, CellTiter-Glo, primary screen (AID 1508586;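 active = mean z-score across replicates of 1.96 or higher in either the MELAS or the Rieske mutant cell line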;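 note: z relative to plate mean and SD of compound and empty wells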). To be noted: low glucose.
Test [17] in a line: galactose survival enhancers in mitochondrial complex I cybrids – cell-based, galactose medium, ATP luminescence, primary screen (AID 1645843;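 active = z-score of at least 1.8 in each of two replicates, scored against plate mean and spread of sample wells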;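 note: positive z means more ATP and so rescue of galactose-driven cybrid death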). The conditions noted are these: complex I mutant cybrid cells, 72 h, stronger effect = higher value.
Setting [18] is: stronger effect = lower value, cell number ratio, induced over uninduced.
The mark [19] stands for this setting: measured here: relative caspase fold change +Dox/-Dox.
Setting [20] is: measured here: total cells with miR-34 induction, stronger effect = lower value.
The mark [21] stands for this setting: measured here: total cells without miR-34 induction.
Where [22] appears, read: MELAS cybrid survival, CellTiter-Glo 48 h, stronger effect = higher value.
Setting [23] is: Rieske KO mouse fibroblast survival, CellTiter-Glo 72 h.

Where “and” joins values, the source holds several entries; their conditions need not be identical. Identical values can stand only once. Records with an inconclusive call do not appear. Calls of active or inactive are those of the source. Unless noted, no cut-off is given here; in the data, nearly all actives have AC50 up to about 30 µM.

`Cc1cc(=O)c2c(O)c3c(O)cc(=O)c4c3c3c(cc(O)c1c23)C(C)(C)C=4O`: the nuclear beta-catenin stimulation in test [1] (at 10 µM) is 46.6% (active); in test [1] (stimulation, at 2 µM), 68.1%. In test [2], the insulin secretion stimulation was 0.4% (inactive). Also, the viability decrease in test [3] was 117% (active). Besides, in test [4], the tube area decrease was 54.9% (active). In [5], the GLP1 secretion stimulation is 8% (inactive). In test [6], the inhibition of viability was 124% (active). The viability decrease (inhibition) was 158% (active) in test [7] and 101% (active) in test [8]. Moreover, the AC50 (commonly the midpoint of the concentration-response curve, whichever way the signal moves) was 0.743 µM (active) in test [9], 0.469 µM (active) in test [10] and 0.105 µM (active) in test [11].
On to `O=c1cc(O)c(Cl)c[nH]1`, for which the nuclear beta-catenin stimulation is -0.6% (inactive) in test [1] (at 10 µM) and -0.5% in test [1] (stimulation, at 2 µM). The insulin secretion stimulation in test [2] is -1.9% (inactive). For the same compound, in [3], the viability decrease was 28% (inactive). Also, the tube area decrease in test [4] is -18.9% (inactive). Besides, in [5], the GLP1 secretion stimulation was -0.1% (inactive). Besides, in [6], the inhibition of viability was 27.8% (inactive). The viability decrease (inhibition) is 54.6% (active) in test [7] and 12.9% (inactive) in test [8]. The result in test [12], in test [11], in [13] and in test [14] was inactive. Besides, the fold change in test [15] (setting [18]) was 0.957 (inactive); in test [15] (setting [19]), 1.21. For the same compound, the results for the cell count in test [15] (setting [20]) and in test [15] (setting [21]) were 8010 and 8380, respectively. Moreover, the z-score in [16] (setting [22]) was -0.106 (inactive); in test [16] (setting [23]), -0.13.
Turning to `C[C@]12CCC(=O)C=C1[C@@H]1C[C@@H]1[C@H]1[C@@H]3[C@@H]4C[C@@H]4[C@@]4(CCC(=O)O4)[C@@]3(C)CC[C@@H]12`, the nuclear beta-catenin stimulation in [1] (at 10 µM) is 1.8% (inactive); in test [1] (stimulation, at 2 µM) it was 3%. In addition, the insulin secretion stimulation in test [2] was 1.5% (inactive). The viability decrease in test [3] is 2.2% (inactive). In addition, the tube area decrease in test [4] was 2.8% (inactive). The GLP1 secretion stimulation in test [5] is 3.8% (inactive). The inhibition of viability in test [6] was 27.4% (inactive). Also, the viability decrease (inhibition) is -2.6% (inactive) in test [7] and 3.1% (inactive) in test [8]. For the same compound, the compound was called inactive in [9], in test [11], in test [13] and in test [14].
`CCCCc1oc2ccc(NS(C)(=O)=O)cc2c1C(=O)c1ccc(OCCCN(CCCC)CCCC)cc1`: the nuclear beta-catenin stimulation is -3.1% (inactive) in test [1] (at 10 µM) and 2% in test [1] (stimulation, at 2 µM). For the same compound, in test [2], the insulin secretion stimulation is 2.1% (inactive). In [3], the viability decrease is 99.1% (active). Besides, in test [4], the tube area decrease is 109% (active). The GLP1 secretion stimulation in [5] was -5.9% (inactive). Further, the inhibition of viability in [6] was 99.3% (active). Also, the figures for the viability decrease (inhibition) in [7] and in [8] were 102% (active) and 101% (active), respectively. Moreover, the AC50 was 7.43 µM (active) in test [10], 13.2 µM (active) in test [11] and 10.5 µM (active) in [13]. Further, the IC50 (usually the concentration at which inhibition is half-maximal) in test [14] was 10.5 µM (active). The fold change was 1.3 (inactive) and 0.866 (inactive) in test [15] (setting [18]); 0.545 and 1.08 in test [15] (setting [19]). For the same compound, the cell count in test [15] (setting [20]) was 1680 and 3440; in test [15] (setting [21]) it was 1290 and 3970. Moreover, the z-score in [16] (setting [22]) was -1.62 and -0.663 (inactive); in [16] (setting [23]) it was 1.98 and -1.01; in test [17] it was -2.66 (inactive).
As to `CCOC(=O)c1c(C)n(C)c2ccc(O)cc12`, the nuclear beta-catenin stimulation in test [1] (at 10 µM) is 0.7% (inactive); in [1] (stimulation, at 2 µM) it was 2.1%. The insulin secretion stimulation in [2] was 0.5% (inactive). Also, the viability decrease in test [3] was -5.75% (inactive). Further, in test [4], the tube area decrease was -15.4% (inactive). The GLP1 secretion stimulation in test [5] was 3.6% (inactive). Moreover, the inhibition of viability in [6] was 0% (inactive). Further, the viability decrease (inhibition) was 7% (inactive) in test [7] and -0.8% (inactive) in test [8]. Moreover, the compound was classed as inactive in test [9], in [10], in test [11] and in test [14]. Also, the fold change in [15] (setting [18]) is 0.886 (inactive); in test [15] (setting [19]), 0.841. Moreover, the cell count in test [15] (setting [20]) stood at 7760; in test [15] (setting [21]), 8760. Moreover, the results for the z-score in test [16] (setting [22]) and in test [16] (setting [23]) were -0.277 (inactive) and 0.616, respectively.

For the origin of these results see PubChem BioAssay.
